Measured values published in PubChem BioAssay (NCI).
The panel holds about 79,000 compounds, 15% with a hit somewhere; the sample as a whole holds those more often. Values without a mark were called inactive. The source made the active and inactive calls. Rule as the data show it: active = growth inhibition above about 70%; inactive = the rest.

Legend:
[1] = NCI Yeast Anticancer Drug Screen. Data for the rad50 strain (AID 155);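 also: 0% = growth of vehicle-only cultures of the same strain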; conditions: S. cerevisiae rad50 strain growth inhibition, active compounds read high
In short: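 Readout: growth inhibition relative to vehicle-treated cultures. Compound exposure was carried out in a genetically defined yeast strain deficient in DNA damage repair.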

[2] = NCI Yeast Anticancer Drug Screen. Data for the mec2-1 strain (AID 157); conditions: S. cerevisiae mec2-1 strain, active compounds read high
In short: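 Readout is yeast growth inhibition, normalised to vehicle-treated controls, in the mec2-1 strain exposed to compound.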

[3] = NCI Yeast Anticancer Drug Screen. Data for the sgs1 mgt1 strain (AID 161);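 also: 0% = growth of cultures given vehicle only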; conditions: S. cerevisiae sgs1 mgt1 strain, active compounds read high
In short: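 Growth of a repair-deficient yeast mutant was monitored after compound treatment and expressed as inhibition relative to vehicle-treated cultures.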

[4] = NCI Yeast Anticancer Drug Screen. Data for the cln2 rad14 strain (AID 165);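 also: 0% = growth equal to vehicle treated cultures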; conditions: S. cerevisiae cln2 rad14 strain, active compounds read high
In short: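 Relative to vehicle controls, growth inhibition of compound-treated cln2 rad14 yeast was recorded.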

[5] = NCI Yeast Anticancer Drug Screen. Data for the bub3 strain (AID 167); conditions: S. cerevisiae bub3 mutant strain, active compounds read high
In short: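 Readout: yeast growth inhibition, expressed relative to vehicle-only wells. The test organism is a mutant strain from a panel with lesions in DNA repair or checkpoint genes.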

[6] = NCI Yeast Anticancer Drug Screen. Data for the mlh1 rad18 strain (AID 175); conditions: S. cerevisiae mlh1 rad18 strain growth inhibition, active compounds read high
In short: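 Test agents were incubated with a yeast strain of defined genotype (DNA damage repair defect). Inhibition of growth was derived by comparison with vehicle-exposed cultures.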

[7] = at 5.0 µM (retest, dose inferred, filed as 0.5)
[8] = at 50.0 µM (retest, dose inferred, filed as 5.0)

SMILES | growth inhibition [1, 7] | growth inhibition [1, 8] | growth inhibition ([1]; at 50.0 µM) | growth inhibition [2, 7] | growth inhibition [2, 8] | growth inhibition ([2]; at 50.0 µM) | growth inhibition [3, 7] | growth inhibition [3, 8] | growth inhibition ([3]; at 50.0 µM) | growth inhibition [4, 7] | growth inhibition [4, 8] | growth inhibition ([4]; at 50.0 µM) | growth inhibition [5, 7] | growth inhibition [5, 8] | growth inhibition ([5]; at 50.0 µM) | growth inhibition [6, 7] | growth inhibition [6, 8] | growth inhibition ([6]; at 50.0 µM)
CCOCCNc1ncnc2c1cnn2C | 2% | -5% | -1.1% | -4% | -3% | -18.4% | -16% | -6% | 13.1% | -5% | -1% | -0.35% | 0% | 2% | 8% | 3% | -1% | 39%
Clc1ccc(CSCCc2ccncc2)cc1Cl | -5% | 98% (active) | 98.7% (active) | 0% | 96% (active) | 99% (active) | 5% | 97% (active) | 97.5% (active) | -19% | 95% (active) | 97.6% (active) | 5% | 98% (active) | 98.2% (active) | 4% | 97% (active) | 98.8% (active)
C=CC(=O)N1C/C(=C\c2ccccc2)C(=O)/C(=C/c2ccccc2)C1 | 44% | 75% (active) | 73.8% (active) | 37% | 80% (active) | 80.2% (active) | 49% | 90% (active) | 71.7% (active) | 39% | 58% | 48.2% | 40% | 87% (active) | 78.5% (active) | 50% | 94% (active) | 84.7% (active)
COc1ccc(C(=O)Nc2ccccc2[N+](=O)[O-])cc1 | -6% | 7% | -1.15% | -16% | -23% | 8.3% | -13% | -11% | 10.4% | -14% | 5% | 48.5% | -15% | 13% | 19.2% | -13% | 0% | 16.2%
O=C1CCC(Cc2ccc(Cl)cc2Cl)C(=O)N1 (stereo not given) | -8% | 3% | -7.6% | -3% | -6% | 6.15% | 45% | 95% (active) | 92.8% (active) | -4% | -2% | -68.7% | -4% | 0% | -47.7% | -5% | 3% | -7%
O=C(O)c1ccc(Br)cc1C(=O)c1ccccc1 | -18% | -15% | 1.15% | -19% | 10% | 9.45% | -2% | 1% | -3.3% | 31% | -38% | 11.8% | 8% | -18% | 6.35% | -11% | 6% | -20.4%
COC(=O)c1ccc2ccccc2c1C(=O)c1ccc(F)cc1 | -1% | 94% (active) | 96.8% (active) | 2% | 96% (active) | 95.5% (active) | 4% | 95% (active) | 96.2% (active) | 11% | 90% (active) | 61.7% | 25% | 97% (active) | 97.4% (active) | 2% | 95% (active) | 95% (active)
COc1ccc(OC(C)=O)c2c1CCC=CC2=O | 14% | 93% (active) | 41.9% | 24% | 96% (active) | 41.9% | 18% | 93% (active) | 61.3% | 14% | 80% (active) | 57% | 22% | 92% (active) | 65.3% | 14% | 95% (active) | 74% (active)
CC(C)=CCC/C(=C/CC/C(C)=C/CCc1ccoc1)C(=O)O | -5% | 20% | 72.8% (active) | 3% | 26% | 44.1% | -9% | 41% | 59.4% | 17% | 73% (active) | 42.7% | -9% | 64% | 53% | 2% | 35% | 62.3%
S=c1sc2ccccc2n1CNc1ccccc1 | -2% | 14% | 64.9% | 0% | 7% | 68.1% | 2% | 53% | 72.2% (active) | -5% | -10% | -40.6% | -1% | 18% | 74.3% (active) | 5% | -11% | 69.3%
